Results reported in PubChem BioAssay AID1964107 (National Center for Advancing Translational Sciences (NCATS), 2024).
Screen size: about 31,000 compounds; about 360 (1.2%) were called active. About 8% were inconclusive and are not listed. Only a selection was taken, and actives are over-represented in it overall. Values without a mark were called inactive. Calls come from the whole dose curve.
% is set by controls: 0 for no effect and ±100 for the full control effect; potency is the fitted concentration of half-maximal effect.
Note: nearly all actives have a fitted effect of over 60% in size.

These molecules were tested against Polyprotein P1234 (Chikungunya virus (strain S27-African prototype)) (UniProt Q8JUX6) (assay: Primary qHTS for inhibitors of NSP2Pro chikungunya virus (CHIKV)). Conditions: FRET peptide cleavage, fluorescence 1 h; series mostly up to 24.9 µM; activity change, negative = inhibition: at the top concentration.
Sequence of Polyprotein P1234 (Chikungunya virus (strain S27-African prototype)) (Q8JUX6 whole entry, looked up): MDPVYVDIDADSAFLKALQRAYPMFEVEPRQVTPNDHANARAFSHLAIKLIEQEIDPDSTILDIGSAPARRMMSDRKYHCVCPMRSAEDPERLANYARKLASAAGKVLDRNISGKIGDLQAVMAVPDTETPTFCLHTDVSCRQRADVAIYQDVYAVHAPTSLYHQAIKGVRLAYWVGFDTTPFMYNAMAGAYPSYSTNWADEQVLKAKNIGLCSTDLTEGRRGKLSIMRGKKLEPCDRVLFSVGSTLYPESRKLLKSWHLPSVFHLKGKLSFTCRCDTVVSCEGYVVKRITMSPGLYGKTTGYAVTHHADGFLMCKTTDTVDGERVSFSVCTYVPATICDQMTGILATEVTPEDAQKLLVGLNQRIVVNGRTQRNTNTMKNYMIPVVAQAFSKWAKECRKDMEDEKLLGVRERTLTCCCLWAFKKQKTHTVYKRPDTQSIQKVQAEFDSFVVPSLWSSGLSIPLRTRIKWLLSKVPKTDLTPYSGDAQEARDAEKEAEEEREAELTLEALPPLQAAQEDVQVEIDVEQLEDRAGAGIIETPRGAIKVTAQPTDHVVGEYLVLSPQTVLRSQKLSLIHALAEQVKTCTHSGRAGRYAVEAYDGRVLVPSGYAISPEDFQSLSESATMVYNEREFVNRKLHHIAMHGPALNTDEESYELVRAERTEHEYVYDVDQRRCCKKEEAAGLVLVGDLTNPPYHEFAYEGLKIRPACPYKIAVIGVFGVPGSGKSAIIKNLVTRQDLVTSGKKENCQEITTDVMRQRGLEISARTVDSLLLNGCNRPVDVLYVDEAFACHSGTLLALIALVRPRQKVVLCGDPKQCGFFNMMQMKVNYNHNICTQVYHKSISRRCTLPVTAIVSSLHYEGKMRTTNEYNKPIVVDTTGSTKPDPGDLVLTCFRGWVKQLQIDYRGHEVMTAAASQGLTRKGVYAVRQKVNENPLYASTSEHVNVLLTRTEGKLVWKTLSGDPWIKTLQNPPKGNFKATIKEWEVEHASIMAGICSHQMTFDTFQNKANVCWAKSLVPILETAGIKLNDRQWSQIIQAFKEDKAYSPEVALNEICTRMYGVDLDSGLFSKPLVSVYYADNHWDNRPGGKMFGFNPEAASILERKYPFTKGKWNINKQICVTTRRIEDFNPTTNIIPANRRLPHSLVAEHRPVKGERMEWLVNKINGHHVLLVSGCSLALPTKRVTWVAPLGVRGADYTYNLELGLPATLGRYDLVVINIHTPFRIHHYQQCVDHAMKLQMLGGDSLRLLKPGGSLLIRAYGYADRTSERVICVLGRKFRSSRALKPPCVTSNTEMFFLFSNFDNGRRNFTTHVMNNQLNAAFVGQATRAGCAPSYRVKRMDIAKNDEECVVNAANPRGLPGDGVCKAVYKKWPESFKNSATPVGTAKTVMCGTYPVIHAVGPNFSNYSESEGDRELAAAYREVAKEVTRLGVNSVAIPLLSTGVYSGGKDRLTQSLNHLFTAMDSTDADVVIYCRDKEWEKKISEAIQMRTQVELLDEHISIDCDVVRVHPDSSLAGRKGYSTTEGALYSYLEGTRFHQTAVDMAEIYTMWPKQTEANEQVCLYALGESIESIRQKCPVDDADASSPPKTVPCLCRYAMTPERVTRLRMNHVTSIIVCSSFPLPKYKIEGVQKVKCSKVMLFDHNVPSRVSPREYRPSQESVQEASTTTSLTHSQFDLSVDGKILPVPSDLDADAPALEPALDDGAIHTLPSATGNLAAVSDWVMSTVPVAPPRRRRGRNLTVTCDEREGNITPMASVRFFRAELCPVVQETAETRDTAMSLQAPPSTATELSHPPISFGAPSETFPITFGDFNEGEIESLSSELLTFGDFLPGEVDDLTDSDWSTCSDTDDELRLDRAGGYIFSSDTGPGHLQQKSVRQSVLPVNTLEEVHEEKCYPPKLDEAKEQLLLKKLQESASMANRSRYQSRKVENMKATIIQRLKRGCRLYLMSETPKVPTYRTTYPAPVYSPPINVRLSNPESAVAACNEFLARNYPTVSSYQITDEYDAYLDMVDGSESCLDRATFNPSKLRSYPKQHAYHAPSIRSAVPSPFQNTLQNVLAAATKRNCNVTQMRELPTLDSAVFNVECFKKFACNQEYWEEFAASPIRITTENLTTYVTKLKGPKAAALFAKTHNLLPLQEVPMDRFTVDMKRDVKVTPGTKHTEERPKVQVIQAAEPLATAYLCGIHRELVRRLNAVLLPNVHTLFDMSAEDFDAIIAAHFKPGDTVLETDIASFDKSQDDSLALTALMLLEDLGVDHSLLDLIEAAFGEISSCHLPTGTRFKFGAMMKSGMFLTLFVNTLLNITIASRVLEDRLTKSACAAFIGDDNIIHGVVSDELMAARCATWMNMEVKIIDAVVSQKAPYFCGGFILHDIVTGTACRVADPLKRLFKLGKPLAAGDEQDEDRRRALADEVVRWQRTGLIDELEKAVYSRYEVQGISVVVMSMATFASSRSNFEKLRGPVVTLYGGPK
Text: PI: Natalia J. Martinez Ph.D. National Center for Advancing Translational Sciences (NCATS), National Institute of Health (NIH), Rockville, Maryland Chikungunya virus (CHIKV) is a mosquito-borne RNA virus that has emerged as one of the most important global arboviral threats in the last decade. Although the first CHIKV vaccine has recently been FDA approved for use in healthy adults at increased risk, to date, there are no available antiviral drugs for CHIKV infection. CHIKV nsP2 protease plays a crucial role in the processing of the viral polypeptide precursor to release enzymes required for viral replication, thus making it a promising drug target for antiviral discovery. Here, we established a high-throughput pipeline to identify small molecule inhibitors of nsP2 proteolytic activity. The pipeline is composed of a suite of 1,536-well in vitro assays to support quantitative high-throughput (qHTS) screening campaigns. Specifically, we developed a fluorescence resonance energy transfer (FRET)-based assay using a fluorogenic peptide substrate encompassing an endogenous cleavage site and purified recombinant protease domain (nsP2pro). Using this assay, we interrogated ~37,000 small molecules, including those in drug repurposing libraries as well as chemically diverse and medicinal chemistry-friendly compounds. Hits were selected for follow-up validation against full-length nsP2 and an additional peptide. FRET-based 1,536-well assays for papain, hepatitis C virus NS3-4A, and human furin proteases were implemented to characterize compound selectivity. […] Novel compounds were identified to be potential nsP2 inhibitors and molecular docking analyses were performed to explain the binding mode of selected hits. In vitro antiviral activity was evaluated for a subset of compounds using a high-throughput CHIKV infection assay. To our knowledge, the pipeline presented here is unprecedented for CHIKV antiviral discovery research.
PROTOCOL TABLE (as described by Inglese J, Shamu CE and Guy RK. 2007) SEQUENCE No. (e.g., 1, 2, 3, etc.); […] (e.g., Cells, Incubation, Reagent, etc.); VALUE; DESCRIPTION. 1; Control / Compound; 20 nL; Echo 655 acoustic dispenser, Greiner 1536-well solid bottom black plate. 2; Enzyme; 4 uL; BioRAPTR FRD liquid dispenser (Beckman Coulter). 3; Incubation; 15 min; room temperature. 4; Reagent; 4 uL; 2.5 uM Peptide 2 substrate. 5; Incubation; 1 hr; room temperature. 6; Detection; Fluorescence; WiewLux microplate reader (PerkinElmer), 525 nm excitation, 598/25 nm emission. NOTES (numbers refer to sequence numbers above). 1. Briefly, 20 nL DMSO, positive control ZnAc (20nM final concentration), and test compounds were transferred into a 1,536-well solid bottom black plate (789176-F, Greiner One) via Echo 655 acoustic dispenser (Beckman Coulter). For primary screens, compounds were tested at 7 concentrations, 1:3 dilution points ranging from 25 uM to 34 nM. Follow-up confirmatory screens were carried out at 11 concentrations, 1:3 dilution points from 25 uM to 0.42 nM. 2. Four uL nsP2pro enzyme mix (150 nM final concentration) in 10 mM Tris-HCl pH 8.0 with 0.01% Tween 20 assay buffer was dispensed into the plate using a BioRAPTR FRD liquid dispenser (Beckman Coulter). 3. The plate was incubated at room temperature (protected from light) for 15 min 4. Four microliter of peptide 2 substrate (2.5 uM final concentration) in assay buffer was added to the plate. 5. After 1 hour, plates were immediately read on a ViewLux high-throughput CCD imager (Exposure = 10 sec, Gain = High, Speed = Slow, Binning = 2X). The above assay was also incorporated in the NCATS HTS facility41, which allowed for robotic liquid and compound dispensing, microplate handling, and fluorescence reading.. REFERENCE: Inglese J, Shamu CE and Guy RK, Reporting data from high throughput screening of small molecule libraries, Nature Chemical Biology, 2007, 3(8): 438-441. doi.org/10.1038/nchembio0807-438.
For `O=C(Nc1ccccc1-c1cn2c(CN3CCNCC3)csc2n1)c1ccc2ccccc2n1`, the “activity change, negative = inhibition” value was 17.2%.
`COc1ccccc1OCCCn1c(-c2ccc(Cl)cc2)nc2ccccc2c1=O` was tested, and the “activity change, negative = inhibition” value was -10.8%.
`CC(NC(=O)c1cc(Sc2ccc(F)cc2F)nc2ccccc12)c1ccccc1` (centres undefined) was tested, and the “activity change, negative = inhibition” value was -18.2%.
With `CCCCNc1nc(C)nc2c1nc(-c1ccccc1)n2CCCCN(CC)CC` the “outcome” value was “inactive”.
`CCC(=O)N1N=C(c2ccc(OC)cc2)CC1c1cn(-c2ccccc2)nc1-c1cccs1` (centres undefined) was tested, and the “activity change, negative = inhibition” value was -18.6%.
In the case of `CC(=O)N1Cc2ccccc2CC2(CCN(Cc3ccc(O)cc3)CC2)C1`, the “activity change, negative = inhibition” value was -17.4%.
`O=C(CSc1nccn1Cc1ccc(Cl)cc1)NCc1ccccc1` was tested, and the “activity change, negative = inhibition” value was -0.86%.
With `Cc1cnn(CCC(=O)N2CCC3(CCNCC3)CC2)c1` the “activity change, negative = inhibition” value was -10.6%.
With `CCOC(=O)C1CCCN(CC(=O)Nc2cc(C)c3c(=O)oc4ccccc4c3n2)C1` (centres undefined) the “activity change, negative = inhibition” value was -8%.
In the case of `COCCNc1ncnc2c1c(-c1ccccc1)cn2-c1ccc(C)c(Cl)c1`, the “activity change, negative = inhibition” value was -18.5%.
With `COc1ccc(OC)c(NC(=O)C2CCCN(S(=O)(=O)c3ccc4c(c3)CCCC(=O)N4)C2)c1` (centres undefined) the “outcome” value was “inactive”.
In the case of `Cc1nn(C(C)C(=O)NCCc2ccccc2)c(=O)c2c1sc1ccccc12` (centres undefined), the “activity change, negative = inhibition” value was -15.8%.
For `COc1cc(C(CC(=O)NCCC(C)C)N2Cc3ccccc3C2=O)cc(OC)c1OC` (centres undefined), the “activity change, negative = inhibition” value was -20.7%.
For `CCC(=O)N1CCc2cc(Br)cc(S(=O)(=O)CCC(=O)NCc3ccccc3OC)c21`, the “activity change, negative = inhibition” value was -13.4%.
`O=C(Nc1nc(-c2ccccc2)cs1)c1ccncc1NS(=O)(=O)c1ccc(Cl)cc1` was tested, and the “activity change, negative = inhibition” value was 2.25%.
In the case of `Cc1ncc([N+](=O)[O-])n1C[C@H](O)CN1CCOCC1`, the “activity change, negative = inhibition” value was 11.8%.
With `CC(C)Sc1oc(-c2cccs2)nc1S(=O)(=O)c1ccc(Cl)cc1` the “activity change, negative = inhibition” value was -23.7%.
In the case of `CC(C)(C)c1cc(C(=O)O)c(NC(=O)Nc2ccc3[nH]ncc3c2)s1`, the “outcome” value was “inactive”.
`FC(F)(F)c1cc(Nc2nc3ccccc3c3nncn23)ccc1Cl` was tested, and the “activity change, negative = inhibition” value was -5.64%.
In the case of `Cc1cc(C)nc(NS(=O)(=O)c2ccc(NC(=O)c3cc(=O)c4ccc(C)c(C)c4o3)cc2)n1`, the “activity change, negative = inhibition” value was -9.45%.
With `COc1ccc(CN2CCN(CCCSc3cc(C(C)(C)C)c(O)c(C(C)(C)C)c3)CC2)c(OC)c1OC` the “activity change, negative = inhibition” value was 11.3% [at 5.1 µM].
With `Fc1ccc(CSc2nc(NCc3ccccc3)c3ccccc3n2)cc1` the “activity change, negative = inhibition” value was 3.47%.
In the case of `Cc1cnc(C2CCC2)n1C1CCN(C(=O)CCC2CCCC2)CC1`, the “activity change, negative = inhibition” value was -1.69%.
With `C=CC(=O)c1ccc2ccccc2c1` the Potency was 9.88 µM (active).
In the case of `Cn1nnnc1Sc1ncnc2scc(-c3ccccc3[N+](=O)[O-])c12`, the “activity change, negative = inhibition” value was -0.0419%.
For `O=C(Cc1ccccc1)Nc1sc2c(c1C(=O)Nc1ccc(Br)cc1)CCC2`, the “outcome” value was “inactive”.
With `CN(Cc1ccccc1)C(=O)c1cn(C)c2ccc(S(=O)(=O)N(C)C3CCCCC3)cc2c1=O` the “activity change, negative = inhibition” value was -8.33%.
With `COc1ccc(C(=O)Nc2cccc(C(=O)OCc3cc(=O)n4c5c(sc4n3)CCCC5)c2)cc1` the “activity change, negative = inhibition” value was -10.2%.
In the case of `CCCN=C1S/C(=C\c2ccc(OC[C@H](O)CO)c(Cl)c2)C(=O)N1c1ccccc1C`, the “activity change, negative = inhibition” value was -11.9%.
In the case of `O=C(NCc1ccc(Cl)cc1)c1cc(-c2ccc[nH]2)n[nH]1`, the Potency was 8.91 µM (active).
With `O=C(Nc1ncc(Cc2ccc(C(F)(F)F)cc2)s1)c1ccc(-c2ccc([N+](=O)[O-])cc2)o1` the “activity change, negative = inhibition” value was -11.4%.
For `CCC(=O)N1CCc2cc(S(=O)(=O)NC(Cc3ccccc3)C(=O)NCc3ccc(C)cc3)ccc21` (centres undefined), the “activity change, negative = inhibition” value was -26.4%.
With `C[C@@H]1[C@H](O)[C@@H]2OC(=O)C3=C2[C@H](CCC3)[C@@]12C[C@@H](c1ccoc1)OC2=O` the Potency was 5.44 µM (active).
For `Cc1c(Cl)cccc1NC(=O)N1CCN(C(=O)c2nsc3ccccc23)CC1`, the “activity change, negative = inhibition” value was -22.7%.
For `CC1=C[C@@H](CNC2CCOCC2)[C@H](C(C)C)C[C@H]1Cc1nc2ccc(F)cc2[nH]1`, the “activity change, negative = inhibition” value was 3.26% [at 39.2 µM].
`COc1ccc(Cc2ncc3c(n2)CN(C(=O)c2ccc(OC)c(O)c2)C3)cc1` was tested, and the “activity change, negative = inhibition” value was 4.72%.
With `C=CS(=O)(=O)N1CCCN(c2cc(NCCC(=O)O)nc(-c3ccccn3)n2)CC1` the “activity change, negative = inhibition” value was 166%.
`Cc1nn(Cc2ccccc2Cl)c(C)c1CN(C)CC(O)COc1ccc(Cl)cc1` (centres undefined) was tested, and the “activity change, negative = inhibition” value was 0.58%.
With `CN[C@H]1CN(c2ccc3c(=O)c(C(=O)O)cn(-c4nccs4)c3n2)C[C@@H]1OC` the “activity change, negative = inhibition” value was -5.01% [at 5.1 µM].
`CC(C)NC(=O)NCC1Cn2cccc2C(=O)N1Cc1ccccc1` (centres undefined) was tested, and the “activity change, negative = inhibition” value was -12.1%.
For `COc1ccc(C2CC(=O)N(Cc3ccccc3C)c3c2c(C)nn3-c2nc(C)cc(C)n2)c(OC)c1` (centres undefined), the “activity change, negative = inhibition” value was -7.48%.
For `CCOC(=O)c1c(S(=O)(=O)NCC(=O)Nc2ccc(Cl)c(C(F)(F)F)c2)c(C)n(C)c1C`, the “activity change, negative = inhibition” value was -19.1%.
`Cc1nn(Cc2ccccc2)c(C)c1[C@@H]1C=C[C@@H](NC(=O)NC(C)C)C1` was tested, and the Potency was 14.1 µM (active).
In the case of `COc1ccc(CCn2cc3c(c2-c2ccc(Br)cc2)c(=O)n(C)c(=O)n3C)cc1OC`, the “activity change, negative = inhibition” value was -19.2%.
For `O=[S+]([O-])(c1ccc2c(c1)OCCO2)N1CCN([S+](=O)([O-])c2c(Cl)cc(Cl)cc2Br)CC1`, the “activity change, negative = inhibition” value was -5.69%.
With `O=C(CC1N=C2c3ccccc3N=C(SCc3cccc(Cl)c3)N2C1=O)NCc1ccc2c(c1)OCO2` (centres undefined) the “outcome” value was “inactive”.
In the case of `C[C@H]1CC[C@@H]2N(C1)C[C@@H]1[C@H]([C@@H](O)[C@H](O)[C@]3(O)[C@H]1C[C@@]14OC5(O)[C@@H](C[C@@H](O)[C@@H]31)[C@]4(C)CC[C@@H]5O)[C@]2(C)O`, the “outcome” value was “inactive”.
With `CCc1nc(-c2ccc(OC3CCN(C(=O)Cc4c[nH]c5ccccc45)C3)cc2)no1` (centres undefined) the “activity change, negative = inhibition” value was -4.97%.
With `Fc1cc(Nc2nc(-c3ccncc3)nc3ccccc23)ccc1N1CCCCC1` the “outcome” value was “inactive”.
For `COc1ccc(Cc2nc3ccc(C(=O)NCc4ccccc4Cl)cc3o2)cc1`, the “activity change, negative = inhibition” value was -15.7%.
In the case of `COc1ccccc1N1CCN(c2ccc(=O)n(CC(=O)NCc3ccc(OC(C)C)cc3)n2)CC1`, the “outcome” value was “inactive”.
`Cc1ccc(NC(=O)CCCn2c(=O)c3cccn3c3ccccc32)cc1Cl` was tested, and the “activity change, negative = inhibition” value was -22%.
`CNC(=O)[C@@H](Cc1ccccc1)N1CCC[C@H]1C(=O)NCC1CC1` was tested, and the “outcome” value was “inactive”.
In the case of `CCCC12CN3CC(CCC)(CN(C1)C3c1c[nH]c3ccc(OC)cc13)C2=O` (centres undefined), the “activity change, negative = inhibition” value was 8.29%.
With `O=C(N[C@@H]1CCOC[C@H]1OCCO)c1ccc2c(c1)ncn2CCO` the “activity change, negative = inhibition” value was -3.4%.
With `O=C(Nc1ccc(O)c(-c2nc3ccccc3o2)c1)c1ccc(-c2cccc(Cl)c2)o1` the “activity change, negative = inhibition” value was -11.1%.
In the case of `CC(C)NC(=O)c1nn(-c2ccccc2F)nc1CO`, the “outcome” value was “inactive”.
In the case of `CC(=O)c1ccc(NS(=O)(=O)c2ccc(-c3cc(C)no3)s2)cc1`, the “activity change, negative = inhibition” value was -10.1%.
In the case of `CCOc1ccc(CNC(=O)c2ccc3nc(CC)c(CC)nc3c2)cc1OC`, the “activity change, negative = inhibition” value was -2.04%.
